The structures appear in SMILES notation. About 83,000 compounds went through this panel and 20% of them were active in at least one assay; those are over-represented in the sample as a whole.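 Cells were grown in 96-well plates and exposed to the test compound at a single concentration for 48 hours; results are reported as percent growth, with values below 10 considered active.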 A number with no mark means an inactive call. The source made the active and inactive calls.

Assay in all cases: NCI-60 one-dose screen, 48 h (100 = growth as untreated, 0 = no growth, -100 = all killed)
One assay deals with SK-MEL-2 melanoma. The note with it: 10 µM unless noted.
In a further assay the test system is EKVX NSCLC. The note with it: 10 µM unless noted.
A further assay concerns UO-31 renal. Particulars: 10 µM unless noted.
For a further assay, the system named is ACHN renal. Particulars: 10 µM unless noted.
In the next assay the test system is CAKI-1 renal. Particulars: 10 µM.
For a further assay, the system named is A498 renal. The note with it: 10 µM unless noted.
In the next assay the test system is CCRF-CEM leukemia. The note with it: 10 µM unless noted.
For the next assay, the system named is MOLT-4 leukemia. Particulars: 10 µM unless noted.
The test system of another assay is SR leukemia. Particulars: 10 µM unless noted.
For a further assay, the system named is RPMI-8226 leukemia. The note with it: 10 µM unless noted.
The subject of another assay is OVCAR-8 ovarian. The note with it: 10 µM unless noted.
In another assay the test system is OVCAR-5 ovarian. The note with it: 10 µM unless noted.
The next assay deals with OVCAR-4 ovarian. The note with it: 10 µM unless noted.
A further assay has as its system SK-OV-3 ovarian. Particulars: 10 µM unless noted.
For another assay, the system named is IGROV1 ovarian. The note with it: 10 µM unless noted.
In another assay the test system is OVCAR-3 ovarian. Particulars: 10 µM unless noted.
Another assay concerns HS 578T breast. The note with it: 10 µM unless noted.
The subject of another assay is NCI/ADR-RES ovarian. The note with it: 10 µM unless noted.
For a further assay, the system named is TK-10 renal. Particulars: 10 µM unless noted.

For `CSc1ccc(C(=O)C[n+]2cccc(C)c2)cc1`, the growth in the assay with SK-MEL-2 melanoma was 110%; in the assay with EKVX NSCLC, 100%; in the assay with UO-31 renal it was 97.4%; in the assay with ACHN renal it was 112%; with CAKI-1 renal, 102%; in the assay on A498 renal, 86.7%. Also, the growth in the assay on CCRF-CEM leukemia is 99.8%; in the assay on MOLT-4 leukemia, 97%; in the assay on SR leukemia it was 106%; in the assay on RPMI-8226 leukemia it was 98.2%; with OVCAR-8 ovarian, 106%; with OVCAR-5 ovarian, 104%. Besides, the growth in the assay with OVCAR-4 ovarian is 113%; with SK-OV-3 ovarian, 102%; with IGROV1 ovarian it was 106%; in the assay on OVCAR-3 ovarian, 104%; in the assay on HS 578T breast it was 98.4%; with NCI/ADR-RES ovarian, 104%.
For the compound `CC(C(=O)O)N1C(N)=NNC1c1ccccc1O` (configuration not stated), the growth in the assay on SK-MEL-2 melanoma was 99.7%; in the assay on EKVX NSCLC it was 50.6%; with UO-31 renal, 66.3%; with TK-10 renal, 148%; in the assay on ACHN renal it was 87.3%; in the assay on A498 renal, 98.8%. Moreover, the growth is 82.7% in the assay on CCRF-CEM leukemia; 68.1% with MOLT-4 leukemia; 72.2% in the assay on SR leukemia; 73.1% in the assay with RPMI-8226 leukemia; 90.2% with OVCAR-8 ovarian; 108% with OVCAR-5 ovarian. Further, the growth with OVCAR-4 ovarian was 76.3%; in the assay with SK-OV-3 ovarian, 105%; in the assay with IGROV1 ovarian it was 70.9%; in the assay on OVCAR-3 ovarian it was 83%; in the assay on HS 578T breast it was 91.1%; in the assay on NCI/ADR-RES ovarian, 83.8%.
For `O=C(NCCNc1nccc(-c2c(-c3cccc(O)c3)nc3sccn23)n1)c1ccccc1`, the growth was 45.5% with SK-MEL-2 melanoma; 94.2% with EKVX NSCLC; 87.7% in the assay on UO-31 renal; 60.5% with ACHN renal; 87.9% in the assay with CAKI-1 renal; 48% in the assay with A498 renal. For the same compound, the growth is 47.3% with CCRF-CEM leukemia; 67.1% with MOLT-4 leukemia; 68% with SR leukemia; 76.8% in the assay with RPMI-8226 leukemia; 66.6% in the assay on OVCAR-8 ovarian; 90.6% in the assay with OVCAR-5 ovarian. The growth was 98% in the assay with OVCAR-4 ovarian; 65.1% in the assay with SK-OV-3 ovarian; 57.4% with IGROV1 ovarian; 92.3% in the assay on OVCAR-3 ovarian; 99.7% in the assay with NCI/ADR-RES ovarian.
Consider `Cc1cccc(NCS(=O)(=O)O)c1`, for which the growth in the assay on SK-MEL-2 melanoma is 109%; in the assay with EKVX NSCLC it was 98.7%; with UO-31 renal, 93%; in the assay with TK-10 renal, 98.5%; in the assay with ACHN renal, 107%; in the assay with A498 renal it was 111%. Also, the growth with CCRF-CEM leukemia was 102%; in the assay with MOLT-4 leukemia, 102%; in the assay with SR leukemia, 107%; in the assay on RPMI-8226 leukemia, 102%; in the assay on OVCAR-8 ovarian, 88.6%; with OVCAR-5 ovarian, 107%. Moreover, the growth in the assay with OVCAR-4 ovarian was 109%; in the assay on SK-OV-3 ovarian, 97.4%; with IGROV1 ovarian, 102%; in the assay with OVCAR-3 ovarian, 116%; with HS 578T breast, 104%; with NCI/ADR-RES ovarian, 105%.
Turning to `N#Cc1c2c(c(N)[nH]c1=O)C(=O)NC2(O)c1ccccc1` (configuration not stated), the growth was 97.9% in the assay on SK-MEL-2 melanoma; 98.1% with EKVX NSCLC; 89.1% in the assay with UO-31 renal; 93% with TK-10 renal; 106% in the assay with A498 renal; 100% with CCRF-CEM leukemia. In addition, the growth is 95.4% in the assay with MOLT-4 leukemia; 93.1% with SR leukemia; 106% in the assay on OVCAR-8 ovarian; 111% with OVCAR-5 ovarian; 117% in the assay on OVCAR-4 ovarian; 103% in the assay with SK-OV-3 ovarian. Besides, the growth in the assay with IGROV1 ovarian is 109%; with OVCAR-3 ovarian it was 102%; in the assay with HS 578T breast, 111%; with NCI/ADR-RES ovarian it was 105%.
`COc1ccc(/C=N/C2=NNC(C)(c3ccccc3O)N2C(Cc2c[nH]c3ccccc23)C(=O)O)cc1` (configuration not stated): the growth is 20.2% in the assay with SK-MEL-2 melanoma; 27.5% in the assay on EKVX NSCLC; 32.1% in the assay on UO-31 renal; 70.4% with TK-10 renal; 46.5% in the assay with ACHN renal; 46.5% with A498 renal. For the same compound, the growth was 19.7% in the assay on CCRF-CEM leukemia; 14.4% with MOLT-4 leukemia; 6.53% (active) with SR leukemia; -15.2% (active) with RPMI-8226 leukemia; 17.1% in the assay on OVCAR-8 ovarian; 69.4% in the assay with OVCAR-5 ovarian. Moreover, the growth in the assay on OVCAR-4 ovarian was 33.3%; with SK-OV-3 ovarian, 46.8%; in the assay on IGROV1 ovarian, 16.7%; in the assay with OVCAR-3 ovarian, 30%; with HS 578T breast, 51.7%; with NCI/ADR-RES ovarian, 34.9%.
Turning to `CCC(N)(C(=O)O)c1ccc(F)cc1` (configuration not stated), the growth with SK-MEL-2 melanoma is 98%; in the assay on EKVX NSCLC, 104%; in the assay on UO-31 renal it was 98.5%; in the assay on TK-10 renal, 95.5%; in the assay on ACHN renal, 114%; in the assay on A498 renal, 117%. Also, the growth in the assay with CCRF-CEM leukemia was 94.8%; with MOLT-4 leukemia, 90.1%; in the assay with SR leukemia it was 105%; with RPMI-8226 leukemia, 98.4%; in the assay with OVCAR-8 ovarian, 101%; in the assay on OVCAR-5 ovarian it was 111%. In addition, the growth was 117% in the assay with OVCAR-4 ovarian; 113% in the assay on SK-OV-3 ovarian; 109% with IGROV1 ovarian; 99.9% with OVCAR-3 ovarian; 111% with HS 578T breast; 106% with NCI/ADR-RES ovarian.
As for `CCCCCCCC(=O)SCC/C=C/[C@@H]1CC(=O)NCc2nc(cs2)C2=N[C@@](C)(CS2)C(=O)N[C@@H](C(C)C)C(=O)N1`, the growth with SK-MEL-2 melanoma was -34.7% (active); in the assay with EKVX NSCLC, 32.8%; with UO-31 renal it was 18.9%; with ACHN renal, 7.25% (active); with A498 renal, -50.3% (active); in the assay on CCRF-CEM leukemia, 21.3%. Also, the growth was 9.36% (active) with MOLT-4 leukemia; 6.51% (active) in the assay with SR leukemia; -6.34% (active) in the assay on RPMI-8226 leukemia; 5.08% (active) in the assay on OVCAR-8 ovarian; 22.5% in the assay on OVCAR-5 ovarian; 31% with OVCAR-4 ovarian. Also, the growth is -4.42% (active) with SK-OV-3 ovarian; 0.908% (active) with IGROV1 ovarian; -7.56% (active) in the assay with OVCAR-3 ovarian; 11.5% with HS 578T breast; 84.5% with NCI/ADR-RES ovarian.
`N#Cc1c(N)nc(Cl)c(C#N)c1C(=O)c1ccccc1`: the growth was 19.4% in the assay with SK-MEL-2 melanoma; 87.8% with EKVX NSCLC; 32.4% in the assay on UO-31 renal; 48.6% in the assay on TK-10 renal; 108% with A498 renal; 10.2% in the assay with CCRF-CEM leukemia. In addition, the growth is 19.7% in the assay with MOLT-4 leukemia; -17.6% (active) with SR leukemia; -17.6% (active) in the assay on RPMI-8226 leukemia; 36.8% in the assay with OVCAR-8 ovarian; 91.2% with OVCAR-5 ovarian; 96.7% in the assay on OVCAR-4 ovarian. Moreover, the growth with SK-OV-3 ovarian was 74.5%; in the assay on IGROV1 ovarian it was 32.1%; in the assay with OVCAR-3 ovarian, 50.4%; in the assay on HS 578T breast, 71%; in the assay on NCI/ADR-RES ovarian, 81.4%.
